Values joined by “and” are separate entries in the source; they are usually repeats but may differ in a detail not shown here. Identical values can stand only once. More than one record can exist for a structure, and the calls need not agree. Active and inactive are the calls of the source. Rule for the calls: active = hit-call score of the fitted dose curve at least 0.9, where 1 is the maximum; inactive = score below 0.9.
Experiments:
Conditions in all cases: mRNA level, 48 h; actives raise or lower the signal
[1] = read-out: MYC, MYC (gene 4609); assay: LTEA_HepaRG_MYC: Life Technologies and Expression Analysis (LTEA) Assay for MYC using HepaRG (AID 2283518)
Method in brief: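 HepaRG, ~100,000 cells/well, collagen I; 48 h plating; serum-free induction medium; 48 h dosing, duplicate, 100 uM top, half-log, 0.5% DMSO; total RNA → qRT-PCR MYC; gain/loss fit vs DMSO.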

[2] = read-out: matrix metalloproteinase-3 (MMP3), MMP3 (gene 4314); assay: LTEA_HepaRG_MMP3: Life Technologies and Expression Analysis (LTEA) Assay for matrix metalloproteinase-3 (MMP3) using HepaRG (AID 2283519)
Method in brief: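 qRT-PCR read-out of MMP3 mRNA (normalised to three housekeeping genes) in HepaRG liver cells after 48 h chemical exposure; 8-point half-log series, top 100 uM, 0.5% DMSO vehicle. Bidirectional curve fitting against DMSO baseline.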

[3] = read-out: Paternally Expressed 10 (PEG10), PEG10 (gene 23089); assay: LTEA_HepaRG_PEG10: Life Technologies and Expression Analysis (LTEA) Assay for Paternally Expressed 10 (PEG10) using HepaRG (AID 2283520);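 for AC50: PEG10 transcript by qRT-PCR normalised to ACTB GAPDH and POLR2A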
Method in brief: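 PEG10 transcript measured by Fluidigm qRT-PCR, normalized to three housekeeping genes, in HepaRG cells treated 48 h (highest 100 uM, half-log steps, 0.5% DMSO vehicle). Cells plated 48 h before switching to serum-free induction medium.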

[4] = read-out: Nuclear factor NF-kappa-B p105 subunit (Homo sapiens) (UniProt P19838); assay: LTEA_HepaRG_NFKB1: Life Technologies and Expression Analysis (LTEA) Assay for Nuclear Factor Kappa B Subunit 1 (NFKB1) using HepaRG (AID 2283521)
Method in brief: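 Differentiated human HepaRG cells were exposed for 48 h in serum-free induction medium to eight concentrations (top 100 uM, half-log steps, 0.5% DMSO), in duplicate. NFKB1 mRNA was measured by TaqMan qRT-PCR, normalized to ACTB/GAPDH/POLR2A, and fitted bidirectionally against DMSO.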

[5] = read-out: Protein phosphatase 2A (PPP2R4), PTPA (gene 5524); assay: LTEA_HepaRG_PPP2R4: Life Technologies and Expression Analysis (LTEA) Assay for Protein phosphatase 2A (PPP2R4) using HepaRG (AID 2283522)
Method in brief: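 Expression was quantified by Fluidigm qRT-PCR normalised to three housekeeping genes after 48 h treatment. Human HepaRG cells received an 8-point series from 100 µM downward by half-logs, in duplicate with 0.5% DMSO vehicle and 1 mM phenobarbital as induction control.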

[6] = read-out: Phosphatase and tensin (PTEN), PTEN (gene 5728); assay: LTEA_HepaRG_PTEN: Life Technologies and Expression Analysis (LTEA) Assay for Phosphatase and tensin (PTEN) using HepaRG (AID 2283523)
Method in brief: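 HepaRG, 48 h exposure, 8-pt half-log series from 100 uM top, 0.5% DMSO vehicle, duplicates. Readout: Fluidigm qRT-PCR of PTEN transcript; housekeeping normalization (ACTB, GAPDH, POLR2A). Gain or loss fitted relative to DMSO baseline.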

[7] = read-out: solute carrier (SLC22A1), SLC22A1 (gene 6580); assay: LTEA_HepaRG_SLC22A1: Life Technologies and Expression Analysis (LTEA) Assay for solute carrier (SLC22A1) using HepaRG (AID 2283524)
Method in brief: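 qRT-PCR readout (TaqMan, Fluidigm arrays) of SLC22A1 transcript, normalized to three housekeeping genes; bidirectional curve fit relative to 0.5% DMSO vehicle. Differentiated human HepaRG cells, 48 h chemical exposure, top concentration 100 uM, half-log steps, eight points.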

[8] = read-out: Pyruvate Dehydrogenase Kinase 4 (PDK4), PDK4 (gene 5166); assay: LTEA_HepaRG_PDK4: Life Technologies and Expression Analysis (LTEA) Assay for Pyruvate Dehydrogenase Kinase 4 (PDK4) using HepaRG (AID 2283525)
Method in brief: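 HepaRG (human liver line), 48 h chemical exposure, 8-pt half-log CRC top 100 uM, 0.5% DMSO vehicle, duplicates. Readout: TaqMan qRT-PCR of PDK4 mRNA, housekeeping-normalized; gain/loss fit relative to DMSO baseline.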

[9] = read-out: NAD(P)H dehydrogenase [quinone] 1 (NQO1), NQO1 (gene 1728); assay: LTEA_HepaRG_NQO1: Life Technologies and Expression Analysis (LTEA) Assay for NAD(P)H dehydrogenase [quinone] 1 (NQO1) using HepaRG (AID 2283526)
Method in brief: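 NQO1 transcript induction or loss measured by TaqMan qRT-PCR, referenced to three housekeeping genes and fitted bidirectionally against 0.5% DMSO. HepaRG cultures exposed 48 h, duplicate, eight-point half-log series, top 100 uM.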

[10] = read-out: Nuclear factor erythroid 2-related factor 2 (Homo sapiens) (UniProt Q16236); assay: LTEA_HepaRG_NFE2L2: Life Technologies and Expression Analysis (LTEA) Assay for Nuclear factor erythroid 2-related factor 2 (NFE2L2) Transcription Factor using HepaRG (AID 2283527)
Method in brief: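 HepaRG, 48 h dosing, 8-pt half-log series from 100 uM in 0.5% DMSO, duplicates. Read-out: NFE2L2 mRNA by qRT-PCR (ACTB/GAPDH/POLR2A normalization). Bidirectional curve fit vs DMSO baseline.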

[11] = read-out: succinate dehydrogenase complex iron sulfur subunit B (SDHB), SDHB (gene 6390); assay: LTEA_HepaRG_SDHB: Life Technologies and Expression Analysis (LTEA) Assay for succinate dehydrogenase complex iron sulfur subunit B (SDHB) using HepaRG (AID 2283528)
Method in brief: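 HepaRG, 48 h exposure, 8-pt half-log series from 100 uM in 0.5% DMSO, duplicates. Readout: SDHB mRNA by Fluidigm qRT-PCR vs housekeeping genes; bidirectional fit relative to DMSO.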

[12] = read-out: Signal transducer and activator of transcription 3 (Homo sapiens) (UniProt P40763); assay: LTEA_HepaRG_STAT3: Life Technologies and Expression Analysis (LTEA) Assay for Signal transducer and activator of transcription (STAT3) using HepaRG (AID 2283529)
Method in brief: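 HepaRG, 48 h exposure, 8-pt half-log series (top 100 uM), 0.5% DMSO vehicle, duplicates. Readout: STAT3 transcript by Fluidigm qRT-PCR, housekeeping-normalized; bidirectional fit vs DMSO baseline.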

[13] = read-out: solute carrier (SLCO1B1), SLCO1B1 (gene 10599); assay: LTEA_HepaRG_SLCO1B1: Life Technologies and Expression Analysis (LTEA) Assay for solute carrier (SLCO1B1) using HepaRG (AID 2283530)
Method in brief: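 HepaRG, serum-free induction medium, 48 h dosing, 8-pt half-log from 100 uM, 0.5% DMSO vehicle, duplicates. Readout: SLCO1B1 mRNA, qRT-PCR, ACTB/GAPDH/POLR2A normalization; up or down fit vs DMSO.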

[14] = read-out: sulfotransferase 2A1 (SULT2A1), SULT2A1 (gene 6822); assay: LTEA_HepaRG_SULT2A1: Life Technologies and Expression Analysis (LTEA) Assay for sulfotransferase 2A1 (SULT2A1) using HepaRG (AID 2283531)
Method in brief: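 Transcript levels of SULT2A1, quantified by qRT-PCR and normalized to three housekeeping genes, serve as the readout. Human HepaRG cultures receive test chemicals for 48 h at up to 100 uM in half-log steps, with 0.5% DMSO vehicle.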

[15] = read-out: Transforming Growth Factor (TGFA), TGFA (gene 7039); assay: LTEA_HepaRG_TGFA: Life Technologies and Expression Analysis (LTEA) Assay for Transforming Growth Factor (TGFA) using HepaRG (AID 2283532)
Method in brief: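 qRT-PCR read-out of TGFA transcript, normalized to three housekeeping genes, fitted bidirectionally against 0.5% DMSO baseline. Human HepaRG cultures received chemicals for 48 h at eight half-log concentrations, top 100 uM.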

[16] = read-out: Transforming Growth Factor (TGFB1), TGFB1 (gene 7040); assay: LTEA_HepaRG_TGFB1: Life Technologies and Expression Analysis (LTEA) Assay for Transforming Growth Factor (TGFB1) Transporter using HepaRG (AID 2283533)
Method in brief: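 HepaRG, 48 h post-plating, switched to serum-free induction medium; chemicals 100 uM top, half-log, 8 pts, 0.5% DMSO, dup; 48 h exposure; RNA → Fluidigm TaqMan qRT-PCR; norm ACTB/GAPDH/POLR2A; bidirectional fit vs DMSO.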

[17] = read-out: TIMP1, TIMP1 (gene 7076); assay: LTEA_HepaRG_TIMP1: Life Technologies and Expression Analysis (LTEA) Assay for TIMP1 using HepaRG (AID 2283534)
Method in brief: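 Readout is TIMP1 mRNA level measured by qRT-PCR and normalized to three housekeeping genes. Human HepaRG cells were treated for 48 h in duplicate at eight concentrations up to 100 uM (0.5% DMSO); gain or loss fitted against DMSO.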

[18] = read-out: Tumor necrosis factor receptor 1 (TNFRSF1A), TNFRSF1A (gene 7132); assay: LTEA_HepaRG_TNFRSF1A: Life Technologies and Expression Analysis (LTEA) Assay for Tumor necrosis factor receptor 1 (TNFRSF1A) using HepaRG (AID 2283535)
Method in brief: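 Read-out is TNFRSF1A transcript level by TaqMan qRT-PCR, normalized to three housekeeping genes, scored as gain or loss of signal versus 0.5% DMSO. Human HepaRG cells received test chemicals for 48 h at up to 100 uM (half-log series).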

[19] = read-out: Thyroid Hormone Responsive (THRSP), THRSP (gene 7069); assay: LTEA_HepaRG_THRSP: Life Technologies and Expression Analysis (LTEA) Assay for Thyroid Hormone Responsive (THRSP) using HepaRG (AID 2283536)
Method in brief: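 qRT-PCR read-out (Fluidigm TaqMan), housekeeping-normalized (ACTB/GAPDH/POLR2A). HepaRG, 48 h chemical exposure, 8-pt half-log series from 100 uM in 0.5% DMSO, duplicates. Bidirectional curve fit vs 0.5% DMSO baseline.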

[20] = read-out: Cellular tumor antigen p53 (Homo sapiens) (UniProt P04637); assay: LTEA_HepaRG_TP53: Life Technologies and Expression Analysis (LTEA) Assay for Tumor Protein P53 (TP53) using HepaRG (AID 2283537)
Method in brief: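 HepaRG, 48 h exposure, top 100 uM, half-log 8-point, 0.5% DMSO vehicle, duplicates. Read: TP53 mRNA by TaqMan qRT-PCR, normalised to ACTB/GAPDH/POLR2A; bidirectional fit vs DMSO.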

Measured: AC50

Sequence of Cellular tumor antigen p53 (Homo sapiens) (P04637 whole entry, looked up): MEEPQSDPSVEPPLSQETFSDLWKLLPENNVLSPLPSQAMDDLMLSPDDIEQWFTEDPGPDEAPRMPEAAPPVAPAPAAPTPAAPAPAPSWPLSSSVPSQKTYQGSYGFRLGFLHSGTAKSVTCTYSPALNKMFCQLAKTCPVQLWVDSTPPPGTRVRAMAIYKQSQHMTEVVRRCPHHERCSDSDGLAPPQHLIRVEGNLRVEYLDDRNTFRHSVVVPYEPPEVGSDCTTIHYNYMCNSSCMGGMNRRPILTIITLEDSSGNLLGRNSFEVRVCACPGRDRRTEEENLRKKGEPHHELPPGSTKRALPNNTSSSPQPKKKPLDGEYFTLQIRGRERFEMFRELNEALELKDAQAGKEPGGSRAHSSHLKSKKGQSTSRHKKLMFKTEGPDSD
Sequence of Signal transducer and activator of transcription 3 (Homo sapiens) (P40763 whole entry, looked up): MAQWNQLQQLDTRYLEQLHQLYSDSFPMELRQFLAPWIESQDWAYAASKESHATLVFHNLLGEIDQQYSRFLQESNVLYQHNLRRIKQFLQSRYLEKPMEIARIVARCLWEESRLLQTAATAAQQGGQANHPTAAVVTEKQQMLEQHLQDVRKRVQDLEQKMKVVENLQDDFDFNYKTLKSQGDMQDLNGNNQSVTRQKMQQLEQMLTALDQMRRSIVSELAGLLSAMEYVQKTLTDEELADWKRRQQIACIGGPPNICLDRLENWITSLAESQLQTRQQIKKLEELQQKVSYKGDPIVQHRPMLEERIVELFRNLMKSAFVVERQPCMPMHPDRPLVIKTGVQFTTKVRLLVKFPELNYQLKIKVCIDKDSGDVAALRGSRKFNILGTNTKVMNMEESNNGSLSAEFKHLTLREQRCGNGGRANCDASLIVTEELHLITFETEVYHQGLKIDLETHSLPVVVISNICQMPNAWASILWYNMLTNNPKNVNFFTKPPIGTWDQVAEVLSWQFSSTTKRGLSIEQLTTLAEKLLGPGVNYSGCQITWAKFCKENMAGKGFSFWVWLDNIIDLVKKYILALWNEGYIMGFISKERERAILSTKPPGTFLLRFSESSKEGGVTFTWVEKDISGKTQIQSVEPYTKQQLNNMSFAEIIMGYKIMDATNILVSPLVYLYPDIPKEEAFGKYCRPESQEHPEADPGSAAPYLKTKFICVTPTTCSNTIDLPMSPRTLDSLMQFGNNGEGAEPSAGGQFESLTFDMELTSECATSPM
Sequence of Nuclear factor NF-kappa-B p105 subunit (Homo sapiens) (P19838 whole entry, looked up): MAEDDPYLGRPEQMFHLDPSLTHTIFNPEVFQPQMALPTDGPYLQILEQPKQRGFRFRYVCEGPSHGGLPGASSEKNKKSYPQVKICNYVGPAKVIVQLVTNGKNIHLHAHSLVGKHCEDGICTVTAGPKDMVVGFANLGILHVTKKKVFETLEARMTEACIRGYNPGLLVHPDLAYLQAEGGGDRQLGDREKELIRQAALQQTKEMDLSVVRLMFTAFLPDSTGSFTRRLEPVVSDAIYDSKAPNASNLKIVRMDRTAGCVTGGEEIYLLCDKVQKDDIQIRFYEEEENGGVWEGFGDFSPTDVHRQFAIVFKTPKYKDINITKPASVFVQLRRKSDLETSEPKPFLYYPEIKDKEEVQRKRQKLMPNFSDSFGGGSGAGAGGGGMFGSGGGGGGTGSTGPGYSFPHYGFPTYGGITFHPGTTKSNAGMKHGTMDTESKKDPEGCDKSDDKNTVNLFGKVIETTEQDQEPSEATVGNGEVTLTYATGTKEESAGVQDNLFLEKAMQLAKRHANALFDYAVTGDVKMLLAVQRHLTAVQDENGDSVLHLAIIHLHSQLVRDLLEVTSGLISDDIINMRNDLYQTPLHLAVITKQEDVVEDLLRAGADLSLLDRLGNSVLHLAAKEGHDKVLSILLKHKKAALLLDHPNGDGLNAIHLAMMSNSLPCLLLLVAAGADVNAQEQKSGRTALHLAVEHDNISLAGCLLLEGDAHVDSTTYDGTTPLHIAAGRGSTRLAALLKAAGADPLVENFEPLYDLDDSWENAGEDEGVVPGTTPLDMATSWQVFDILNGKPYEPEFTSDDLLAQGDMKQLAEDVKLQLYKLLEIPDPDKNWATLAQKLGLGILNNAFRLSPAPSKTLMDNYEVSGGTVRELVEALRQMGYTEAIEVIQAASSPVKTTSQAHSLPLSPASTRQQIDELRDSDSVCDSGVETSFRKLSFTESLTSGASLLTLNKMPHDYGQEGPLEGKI
Sequence of Nuclear factor erythroid 2-related factor 2 (Homo sapiens) (Q16236 whole entry, looked up): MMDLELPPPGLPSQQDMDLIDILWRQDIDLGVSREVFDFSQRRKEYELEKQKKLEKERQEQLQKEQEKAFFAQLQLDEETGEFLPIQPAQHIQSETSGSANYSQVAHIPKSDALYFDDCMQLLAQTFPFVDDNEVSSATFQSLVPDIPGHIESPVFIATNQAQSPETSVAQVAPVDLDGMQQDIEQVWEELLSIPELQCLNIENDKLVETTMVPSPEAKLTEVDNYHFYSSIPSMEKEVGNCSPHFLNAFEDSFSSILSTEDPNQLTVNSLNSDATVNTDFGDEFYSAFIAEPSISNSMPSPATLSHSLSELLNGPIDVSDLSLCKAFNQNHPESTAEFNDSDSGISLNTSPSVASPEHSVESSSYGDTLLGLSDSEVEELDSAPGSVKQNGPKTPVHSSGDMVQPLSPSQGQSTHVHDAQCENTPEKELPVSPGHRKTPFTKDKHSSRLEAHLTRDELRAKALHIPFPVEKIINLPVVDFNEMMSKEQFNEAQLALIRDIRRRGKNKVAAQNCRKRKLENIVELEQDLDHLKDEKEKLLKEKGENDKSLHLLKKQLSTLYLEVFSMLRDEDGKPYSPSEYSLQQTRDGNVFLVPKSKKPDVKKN

O=C(c1ccc(OCCN2CCCCC2)cc1)c1c(-c2ccc(O)cc2)sc2cc(O)ccc12
active: [3] 65.9 µM | [5] 50 µM | [6] 77.9 µM | [7] 80 µM | [8] 50 µM | [11] 9.92 µM | [12] 50 µM | [13] 68.7 µM | [14] 50 µM | [15] 75.2 µM | [17] 50 µM
inactive: [1] | [2] | [4] | [9] | [10] | [16] | [18] | [19] | [20]

COC(=O)c1ccc(C(=O)OC)cc1
inactive: all assays above

CC/C(=C(\c1ccccc1)c1ccc(OCCN(C)C)cc1)c1ccccc1
inactive: [1] | [4] | [5] | [6] | [8] | [9] | [10] | [11] | [13] | [14] | [15] | [16] | [17] | [18] | [19]
active: [1] 85.6 µM | [2] 86.1 µM and 92.9 µM | [3] 53.8 µM and 94 µM | [4] 81.9 µM | [6] 93.3 µM | [7] 42.3 µM and 15.8 µM | [8] 69.2 µM | [9] 79.9 µM | [10] 77.1 µM | [11] 81.1 µM | [12] 60.3 µM and 95.8 µM | [13] 45.8 µM | [14] 74.6 µM | [15] 94.2 µM | [16] 73.5 µM | [17] 83.7 µM | [18] 66.3 µM | [20] 45.8 µM and 40 µM

C=C(C)C(N)=O
inactive: all assays above

C#C[C@]1(O)CC[C@H]2[C@@H]3CCc4cc(O)ccc4[C@H]3CC[C@@]21C
not listed: [7]
inactive: all other assays above

C[C@]12CC[C@@H]3c4ccc(O)cc4CC[C@H]3[C@@H]1CC[C@@H]2O
active: [3] 10.6 µM | [7] 50 µM | [14] 50 µM
not listed: [4]
inactive: all other assays above

CCCCOCCOCCO
inactive: all assays above
